Source: PubChem BioAssay
The source made the active and inactive calls.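 The calls were made as follows: active = inhibition above the hit cutoff set in the earlier primary screen (cut at about 27% in these data); inactive = the rest.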

Each compound was assayed against Protein phosphatase methylesterase 1 (Homo sapiens) (UniProt Q9Y570) (assay: human PME-1 methylesterase inhibition confirmation – biochemical, fluorescence polarization, FP-Rh probe, triplicate (AID 2171;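 also: 0% = enzyme with DMSO and 100% = wells lacking PME-1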)). Settings: recombinant PME-1, FP-Rh probe fluorescence polarization; at 5.9 µM; stronger effect = higher value.
Chain of Protein phosphatase methylesterase 1 (Homo sapiens) (Q9Y570 whole entry, looked up): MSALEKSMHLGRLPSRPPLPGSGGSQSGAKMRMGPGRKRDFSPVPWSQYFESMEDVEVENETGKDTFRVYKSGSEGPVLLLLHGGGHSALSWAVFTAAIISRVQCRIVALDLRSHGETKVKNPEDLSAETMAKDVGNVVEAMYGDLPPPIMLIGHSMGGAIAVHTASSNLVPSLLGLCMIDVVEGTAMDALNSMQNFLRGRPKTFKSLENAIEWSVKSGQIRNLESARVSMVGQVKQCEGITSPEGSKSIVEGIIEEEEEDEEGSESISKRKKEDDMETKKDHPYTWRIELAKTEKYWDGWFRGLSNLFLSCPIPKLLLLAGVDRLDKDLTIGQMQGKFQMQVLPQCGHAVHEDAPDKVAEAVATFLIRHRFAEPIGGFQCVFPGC

inhibition, active:
C/C(=N\NC(=O)c1ccc(N/N=C(\C)c2ccc(O)cc2)cc1)c1ccc(O)cc1 43.4%
CCOc1ccc(/C=N/Nc2cc(N3CCOCC3)nc(C)n2)c(O)c1 26.4%
COc1ccc(-c2nc(-c3cccs3)c(-c3cccs3)[nH]2)cc1O 39.6%
Oc1nc(Nc2cccc(Cl)c2)sc1/C=C1\C=Nc2ccccc21 26.6%
CCOc1ccc(NC(C(=O)Nc2cccc(C(C)=O)c2)c2ccccc2)cc1 (stereo not given) 33.5%
O=C(COC(=O)c1cccc2c1C(=O)c1ccccc1C2=O)NC1CCCCC1 56.5%
Cc1[nH]c2c(C(=O)N3CCCC(CCC(=O)NCc4ccccc4F)C3)cccc2c1C (stereo not given) 39.7%
CCO[C@@H]1OC(C(=O)N2CCN(Cc3ccccc3)CC2)=C[C@H](c2cn(C(C)=O)c3ccccc23)[C@H]1CCCO 75.4%

inhibition, inactive:
CN(C)c1ccc(NC(=O)Nc2cccc(Cl)c2)cc1 19.8%
COc1ccc(OCCn2cc(/C=N/NC(=O)c3ccncc3)c3ccccc32)cc1 -21.9%
Oc1ccc(Nc2nc3ccccc3nc2Nc2ccc(O)cc2)cc1 -0.74%
COc1ccc(Nc2nc(NN)nc(C)c2[N+](=O)[O-])cc1 17.7%
CCn1c(C)c(/C=N/Nc2nc3ccccc3s2)c2ccccc21 16.8%
CCc1nnc(NC(=O)CSc2nc(C)c3c(c2C#N)CCCC3)s1 13.9%
CC1(OC(=O)c2cnc3ccccc3n2)C(=O)C=C2C=C(C3CC3)OC=C2C1=O (stereo not given) 23.9%
CC(C)N=c1cc2n(-c3ccc(Cl)cc3)c3ccccc3nc-2cc1Nc1ccc(Cl)cc1 17.7%
C=CCn1c(SCC(=O)N2CCCC2=O)nc2sc(CC)cc2c1=O 11.2%
O=C(CNc1ccc(F)cc1)N/N=C/c1c(O)ccc2ccccc12 16.3%
CCOc1ccc2nc(SCC(=O)Nc3ccc4c(c3)OCCO4)[nH]c2c1 25.3%
COc1ccc(-c2nc(-c3ccccc3)c(-c3cc([N+](=O)[O-])ccc3C)[nH]2)cc1O -4.82%
Oc1ccc(N=Cc2ccc(OCc3ccccc3)cc2)cc1 6.36%
Cc1cc(N)ccc1-n1c(C)ccc1C 6.22%
CC1CCCCN1S(=O)(=O)c1ccc(C(=O)Nc2ccccc2-c2nc3ccccc3[nH]2)cc1 (stereo not given) 8.87%
Oc1ccc(/C=N/Nc2ccnc3cc(Cl)ccc23)c(O)c1 19%
C/C(=N/Nc1ccnc2cc(Cl)ccc12)c1ccc(N)cc1 26%
